Measurements taken from PubChem BioAssay (EPA / NIEHS).
Values joined by “and” are separate entries in the source; they are usually repeats but may differ in a detail not shown here. Equal values may be shown once. Results filed as inconclusive are left out. Some structures have more than one record in an assay (separate samples or runs), and their calls can disagree. Active and inactive are the calls of the source. The calls were made as follows, unless noted: active = hit-call score of the fitted dose curve at least 0.9, where 1 is the maximum; inactive = score below 0.9.

Tests used:
[1] = read-out: Interleukin-8 (IL8), CXCL8 (gene 3576); test: BSK_3C_IL8: BioMAP Diversity Plus: 3C Assay for Interleukin-8 (IL8) Biomarker Activity (AID 2283020); details: primary human endothelial cells (HUVEC); actives raise or lower the signal
Method in brief: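 HUVEC, 3C stimulation; 24 h compound exposure; IL-8 read by ELISA; gain or loss of signal fitted relative to DMSO control.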

[2] = read-out: Monokine induced gamma interferon (MIG), CXCL9 (gene 4283); test: BSK_3C_MIG: BioMAP Diversity Plus: 3C Assay for Monokine induced gamma interferon (MIG) Biomarker Activity (AID 2283021); details: primary human endothelial cells (HUVEC); actives raise or lower the signal
Method in brief: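 HUVEC, 3C system; 24 h chemical exposure; MIG by ELISA; bidirectional fit vs DMSO baseline.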

[3] = biological target: human Vitamin D Receptor (VDR), VDR (gene 7421) (UniProt P11473); test: ATG_VDR_TRANS: Attagene TRANS-FACTORIAL HepG2 Assay for human Vitamin D Receptor (VDR) (AID 2283022; active = hit-call score of the fitted dose curve at least 0.9, where 1 is the maximum)
human Vitamin D Receptor (VDR), VDR (gene 7421), sequence (P11473 whole entry, looked up, the tested form may be a part): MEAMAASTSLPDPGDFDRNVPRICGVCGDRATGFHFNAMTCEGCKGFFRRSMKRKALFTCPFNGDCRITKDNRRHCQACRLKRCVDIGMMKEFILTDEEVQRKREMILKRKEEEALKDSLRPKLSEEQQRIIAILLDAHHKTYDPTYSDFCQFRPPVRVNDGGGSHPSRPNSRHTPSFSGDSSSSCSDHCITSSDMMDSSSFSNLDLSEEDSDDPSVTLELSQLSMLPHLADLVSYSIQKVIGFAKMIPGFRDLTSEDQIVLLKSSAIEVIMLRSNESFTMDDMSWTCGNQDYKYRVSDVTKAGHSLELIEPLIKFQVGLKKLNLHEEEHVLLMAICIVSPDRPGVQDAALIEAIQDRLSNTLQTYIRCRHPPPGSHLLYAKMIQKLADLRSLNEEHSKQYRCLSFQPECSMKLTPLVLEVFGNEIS
Method in brief: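 RT-PCR/capillary electrophoresis read-out of reporter mRNA induction in transiently transfected HepG2; 24 h dosing; chimeric NR-Gal4 (TRANS format); gain-of-signal fit against DMSO baseline.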

[4] = BSK_3C_SRB: Viability Assessment in the BioMAP Diversity Plus: 3C Assay (AID 2283023); details: primary human endothelial cells (HUVEC);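 also: fitted both ways against DMSO so a hit may be signal rise or drop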
Method in brief: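 HUVEC, 24 h post-dose; 10% TCA fix, 0.1% SRB stain, A560 nm. Bidirectional curve fit vs DMSO negative control.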

[5] = read-out: Matrix Metallopeptidase 1 (MMP1), MMP1 (gene 4312); test: BSK_BE3C_MMP1: BioMAP Diversity Plus: BE3C Assay for Matrix Metallopeptidase 1 (MMP1) Biomarker Activity (AID 2283024); details: primary human bronchial epithelial cells; actives raise or lower the signal
Method in brief: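 ELISA read-out of MMP1 in human lung bronchial epithelial primary cultures, 24 h post-dose; bidirectional curve fit vs DMSO baseline, gain or loss of signal scored.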

[6] = BSK_4H_SRB: Viability Assessment in the BioMAP Diversity Plus: 4H Assay (AID 2283027); details: primary human endothelial cells (HUVEC);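 also: cells exposed to compound for 24 h before staining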;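 as to AC50: curves fitted both ways versus DMSO so AC50 may be loss or gain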
Method in brief: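 Cytotoxicity read-out in primary human endothelial cells: after 24 h compound exposure, cells were TCA-fixed (10%), stained with 0.1% SRB and absorbance taken at 560 nm. Values fitted in both directions relative to DMSO.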

[7] = BSK_BE3C_SRB: Viability Assessment in the BioMAP Diversity Plus: BE3C Assay (AID 2283028); details: primary human bronchial epithelial cells;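 as to AC50: fitted both ways so AC50 may mark signal gain or loss versus DMSO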
Method in brief: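 Primary human bronchial epithelium; chemical dosing, 24 h; 10% TCA fix, 0.1% SRB stain, A560; bidirectional fit vs DMSO baseline.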

[8] = read-out: Thrombomodulin, THBD (gene 7056); test: BSK_3C_Thrombomodulin: BioMAP Diversity Plus: 3C Assay for Thrombomodulin Biomarker Activity (AID 2283029); details: primary human endothelial cells (HUVEC); actives raise or lower the signal
Method in brief: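 HUVEC, 3C conditions; compound 24 h; thrombomodulin by ELISA; bidirectional curve fit vs DMSO baseline; parallel SRB total-protein staining for cytotoxicity.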

[9] = read-out: Urokinase-type plasminogen activator receptor (uPAR), PLAUR (gene 5329); test: BSK_4H_uPAR: BioMAP Diversity Plus: 4H Assay for Urokinase-type plasminogen activator receptor (uPAR) Biomarker Activity (AID 2283030); details: primary human endothelial cells (HUVEC); actives raise or lower the signal
Method in brief: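 HUVEC, 24 h post-dose; uPAR by ELISA; bidirectional fit vs DMSO baseline.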

[10] = read-out: Vascular endothelial growth factor receptor 2 (Homo sapiens) (UniProt P35968); test: BSK_4H_VEGFRII: BioMAP Diversity Plus: 4H Assay for Vascular endothelial growth factor receptor 2 (VEGFR2) Biomarker Activity (AID 2283031); details: primary human endothelial cells (HUVEC); actives raise or lower the signal
Method in brief: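 HUVEC (human primary), 4H system; 24 h post-dose; VEGFRII by ELISA; bidirectional curve fit vs DMSO baseline; gain or loss of signal scored.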

[11] = read-out: Human Leukocyte Antigen - DR isotype (HLADR), HLA-DRA (gene 3122); test: BSK_BE3C_HLADR: BioMAP Diversity Plus: BE3C Assay for Human Leukocyte Antigen - DR isotype (HLADR) Biomarker Activity (AID 2283032); details: primary human bronchial epithelial cells; actives raise or lower the signal
Method in brief: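 Primary human bronchial epithelial cells (BE3C); 24 h chemical exposure; HLA-DR by ELISA; bidirectional curve fit vs DMSO baseline.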

[12] = read-out: Vascular cell adhesion molecule 1 (VCAM1), VCAM1 (gene 7412); test: BSK_4H_VCAM1: BioMAP Diversity Plus: 4H Assay for Vascular cell adhesion molecule 1 (VCAM1) Biomarker Activity (AID 2283033); details: primary human endothelial cells (HUVEC); actives raise or lower the signal
Method in brief: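 HUVEC, 24 h post-dose; VCAM-1 by ELISA. Bidirectional curve fit vs DMSO baseline. Parallel SRB total-protein stain (0.1% SRB after 10% TCA fixation, 560 nm) for cytotoxicity.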

[13] = read-out: Interferon-gamma inducible Protein 10 (IP10), CXCL10 (gene 3627); test: BSK_BE3C_IP10: BioMAP Diversity Plus: BE3C Assay for Interferon-gamma inducible Protein 10 (IP10) Biomarker Activity (AID 2283034); details: primary human bronchial epithelial cells; actives raise or lower the signal
Method in brief: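 ELISA readout of IP-10 in BE3C system: primary human bronchial epithelial cells, 24 h post-dosing; bidirectional curve fit vs DMSO baseline.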

[14] = read-out: Monokine induced gamma interferon (MIG), CXCL9 (gene 4283); test: BSK_BE3C_MIG: BioMAP Diversity Plus: BE3C Assay for Monokine induced gamma interferon (MIG) Biomarker Activity (AID 2283035); details: primary human bronchial epithelial cells; actives raise or lower the signal
Method in brief: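 ELISA quantified MIG after 24 h exposure of primary bronchial epithelial cultures, analysed in both directions relative to DMSO. Cytotoxicity tracked in parallel cultures by sulforhodamine B staining.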

[15] = read-out: Plasminogen activator inhibitor-1 (PAI1), SERPINE1 (gene 5054); test: BSK_BE3C_PAI1: BioMAP Diversity Plus: BE3C Assay for Plasminogen activator inhibitor-1 (PAI1) Biomarker Activity (AID 2283037); details: primary human bronchial epithelial cells; actives raise or lower the signal
Method in brief: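 ELISA read-out of PAI-1 from human bronchial epithelial primary cells, 24 h post-dosing; bidirectional curve fit vs DMSO baseline, gain or loss of signal scored.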

[16] = read-out: urokinase plasminogen activator (uPA), PLAU (gene 5328); test: BSK_BE3C_uPA: BioMAP Diversity Plus: BE3C Assay for urokinase plasminogen activator (uPA) Biomarker Activity (AID 2283038); details: primary human bronchial epithelial cells; actives raise or lower the signal
Method in brief: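 ELISA read-out of uPA in human lung primary bronchial epithelial cultures, 24 h post-dosing. Gain or loss of signal fitted bidirectionally relative to DMSO baseline; cytotoxicity checked in parallel cultures via SRB total protein stain.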

[17] = read-out: Urokinase-type plasminogen activator receptor (uPAR), PLAUR (gene 5329); test: BSK_BE3C_uPAR: BioMAP Diversity Plus: BE3C Assay for Urokinase-type plasminogen activator receptor (uPAR) Biomarker Activity (AID 2283039); details: primary human bronchial epithelial cells; actives raise or lower the signal
Method in brief: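 ELISA readout of uPAR on human lung primary bronchial epithelial cells, 24 h post-dosing. Bidirectional curve fit relative to DMSO vehicle baseline; gain or loss of signal both scored.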

[18] = read-out: Pselectin, SELP (gene 6403); test: BSK_4H_Pselectin: BioMAP Diversity Plus: 4H Assay for Pselectin Biomarker Activity (AID 2283026); details: primary human endothelial cells (HUVEC); actives raise or lower the signal
Method in brief: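 HUVEC, 24 h chemical exposure; P-selectin read by ELISA. Bidirectional curve fit vs DMSO baseline; gain or loss of signal scored.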

[19] = BSK_3C_Vis: BioMAP Diversity Plus: 3C Assay for Morphology Visualization (AID 2283025); details: primary human endothelial cells (HUVEC);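 also: fitted both ways so gain or loss versus DMSO counts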;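 as to AC50: light microscopy image of cell morphology used as background control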
Method in brief: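 HUVEC, 3C system; light microscopy of morphology at 24 h post-dose. Bidirectional fit vs DMSO baseline. Secondary readout, background-control function.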

[20] = read-out: Transforming growth factor beta 1 (TGFb1), TGFB1 (gene 7040); test: BSK_BE3C_TGFb1: BioMAP Diversity Plus: BE3C Assay for Transforming growth factor beta 1 (TGFb1) Biomarker Activity (AID 2283036); details: primary human bronchial epithelial cells; actives raise or lower the signal
Method in brief: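 Read-out: ELISA for TGF-b1 in primary human bronchial epithelial cultures, 24 h post-dose. Bidirectional curve fitting vs DMSO control; gain or loss of signal both scored.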

Measured: AC50

O=C(O)C(F)(F)C(F)(F)C(F)(F)OC(F)(F)F
inactive: [1] | [2] | [3] | [4] | [5] | [6] | [7] | [8] | [9] | [10] | [11] | [12] | [13] | [14] | [15] | [16] | [17]
active: [5] 37.3 µM | [8] 5.95 µM

CO[Si](C)(CCC(F)(F)C(F)(F)C(F)(F)C(F)(F)C(F)(F)C(F)(F)F)OC
not listed: [7] | [19] | [20]
inactive: all other assays above

OCC(F)(F)C(F)(F)C(F)(F)C(F)(F)C(F)(F)C(F)(F)C(F)(F)C(F)(F)CO
inactive: [1] | [2] | [3] | [4] | [5] | [6] | [8] | [9] | [10] | [16]
active: [4] 24.6 µM | [5] 8.5 µM | [6] 36.5 µM | [11] 30 µM and 31.7 µM | [12] 30 µM and 24.8 µM | [13] 38 µM and 30.8 µM | [14] 43 µM and 46.6 µM | [15] 37.4 µM and 30 µM | [17] 43.7 µM and 40.9 µM

O=C(Cl)C(F)(F)C(F)(F)C(F)(F)C(F)(F)C(F)(F)C(F)(F)F
active: [1] 27 µM | [5] 29.3 µM and 30 µM
inactive: [1] | [2] | [3] | [4] | [5] | [18] | [6] | [8] | [9] | [10] | [11] | [12] | [13] | [14] | [15] | [16] | [17]

CC(C)CCCC(C)CCO (stereo not given)
active: [4] 33.8 µM | [19] 39.6 µM | [18] 31.2 µM | [6] 28.8 µM | [7] 7.28 µM | [11] 29.1 µM | [13] 14.4 µM | [20] 20 µM | [16] 28.6 µM | [17] 24.9 µM
inactive: all other assays above

O=C(O)C(F)(F)C(F)(F)C(F)(F)OC(F)(C(F)(F)F)C(F)(F)F
active: [5] 37 µM
inactive: [1] | [2] | [3] | [4] | [5] | [6] | [7] | [8] | [9] | [10] | [11] | [12] | [13] | [14] | [15] | [16] | [17]

O=S(=O)(O)CCC(F)(F)C(F)(F)C(F)(F)C(F)(F)F
active: [1] 30 µM
inactive: [1] | [2] | [3] | [4] | [5] | [18] | [6] | [7] | [8] | [9] | [10] | [11] | [12] | [13] | [14] | [15] | [16] | [17]

O=C(F)C1(F)C(F)(F)C(F)(F)C(F)(F)C(F)(F)C1(F)F
not listed: [7] | [18] | [19] | [20]
inactive: all other assays above

Cc1cnccn1
not listed: [3] | [18]
inactive: all other assays above

OCC(O)CC(F)(F)C(F)(F)C(F)(F)C(F)(F)F (stereo not given)
not listed: [18] | [19] | [20]
inactive: all other assays above

CC(C)(C)c1cc(CCC(=O)NCCCCCCNC(=O)CCc2cc(C(C)(C)C)c(O)c(C(C)(C)C)c2)cc(C(C)(C)C)c1O
active: [19] 3.25 µM | [13] 0.121 µM
not listed: [3] | [7]
inactive: all other assays above
